Assay results: PubChem BioAssay (NCATS)
Inconclusive results are not listed. Where a call stands in place of a potency, no number is given. Activity calls are given as the source filed them. Calls follow the shape of the dose curve; as a rule, active = well fitted curve in the direction sought with a large enough effect; inconclusive = small, poorly fitted or top-dose-only effect, or another doubt; inactive = no such curve, though single readings can be large; an effect the other way counts as inactive or inconclusive. Square brackets hold non-standard residues; d marks the D form. Peptide text beside a SMILES is read from it. * marks the point of attachment. ξ: configuration not given here. Hexanoyl = CCCCCC(=O)*; ξL = CC(C)CC(N)C(=O)O

Legend:
[1] = COV-362 Cancer Cell Toxicity qHTS against the NCATS CANVASS Library (AID 1347352); settings: COV-362 viability, CellTiter-Glo luminescence, 72 h; series mostly up to 38.3 µM
Outline: (§1)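 Using an ATP-based luminescent reagent after three days of treatment, toxicity is scored across an eleven-concentration range in wells holding 1000 cells each.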

[2] = UWB1.289-WTBRCA1 Cancer Cell Toxicity qHTS against the NCATS CANVASS Library (AID 1347354); settings: UWB1.289-WTBRCA1 viability, CellTiter-Glo luminescence, 72 h; series mostly up to 38.3 µM; also: potency is read from the fitted curve at half-maximal effect
Outline: as §1

[3] = SDT Cancer Cell Toxicity qHTS against the NCATS CANVASS Library (AID 1347365); settings: SDT dog glioma viability, ATP luminescence, 72 h; series mostly up to 46.1 µM; also: nearly all actives have a fitted effect of over 60% in size; also: potency is read from the fitted curve at half-maximal effect
Outline: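 Canine SDT glioma cell toxicity was scored by ATP-dependent luminescence after a 72 hr incubation with an 11-point compound series.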

[4] = qHTS for Inflammasome Signaling Inhibitors: IL-1-beta AlphaLISA screen against the NCATS CANVASS Library (AID 1347379); settings: THP-1 LPS/ATP, IL-1B AlphaLISA secretion, 16 h; series mostly up to 57.5 µM;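 also: human THP-1 cells primed with LPS then triggered with ATP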
Outline: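 THP-1, 1 hr compound pre-incubation, then LPS 250 ng/mL + ATP 1.25 mM (final); 16 hr total with compound; IL-1B AlphaLISA, ex 680/em 615 nm; 11-point qHTS, up to 57.5 uM final.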

[5] = J3T Cancer Cell Toxicity qHTS against the NCATS CANVASS Library (AID 1347371); settings: J3T dog glioma viability, ATP luminescence, 72 h; series mostly up to 46.1 µM; also: potency is read from the fitted curve at half-maximal effect
Outline: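 ATP-based cytotoxicity in canine J3T cells: 72 hr exposure at 37C, 11-point titration, CellTiterGlo luminescent detection.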

[6] = qHTS for inhibitors of Wild type Zika virus screened against the NCATS CANVASS Library (AID 1347396); settings: Vero cells, Zika virus CPE, CellTiter-Glo, 72 h; series mostly up to 45.9 µM;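 also: ATP luminescence of surviving cells so rescue from viral cell killing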
Outline: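 Protection against wild-type Zika cytopathic effect is measured in African green monkey Vero 766 cells exposed to an 11-point compound series. Surviving cells are quantified by CellTiter Glo luminescence after 72 h.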

[7] = qHTS for Antimalaria activity screened against the NCATS CANVASS Library (AID 1347380); also: nearly all actives have a fitted effect of over 40% in size; also: potency is read from the fitted curve at half-maximal effect; settings: P. falciparum Dd2 growth, SYBR Green fluorescence, 72 h; series mostly up to 28.7 µM
Outline: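 Measures proliferation or cytotoxicity against Dd2 blood stages in 72 h cultures, 11-point qHTS dosing, with SYBR Green fluorescence as read-out; dihydroartemisinin titration served as control.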

[8] = Vero-766 cells viability qHTS against the NCATS CANVASS Library: Counterscreen for Zika virus inhibition assay (AID 1347394); settings: Vero 766 viability, CellTiter-Glo luminescence, 72 h; series mostly up to 46.1 µM; also: nearly all actives have a fitted effect of over 60% in size
Outline: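 CellTiter Glo luminescence measured cytotoxicity after 72 h at 37C in uninfected Vero 766 cells, plated at 1000 cells/well. Compounds were applied in an 11-point series. Wells without cells defined 100% inhibition.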

Row | SMILES | Potency [1] | Potency [2] | Potency [3] | Potency [4] | Potency [5] | outcome [6] | Potency [7] | Potency [8]
1 | COc1ccc(-c2oc3cc(OC)cc(OC)c3c(=O)c2O)cc1 | inactive | inactive | 10.5 µM (active) | inactive | – | – | – | –
2 | COC(=O)[C@]1([C@H]2CCC(=O)O2)CC(=O)c2c(O)cc(C)cc2O1 | – | – | inactive | inactive | inactive | inactive | – | –
3 | COc1c(O)cc(O)c2c(=O)cc(-c3ccccc3)oc12 | inactive | – | – | – | – | – | inactive | –
4 | [C-]#[N+][C@@]12C(=O)[C@@H]3[C@@H](O[C@@]4(C(=O)N(C)c5cccc1c54)C3(C)C)C(=O)[C@@]2(C)C=C | – | inactive | inactive | inactive | inactive | – | – | inactive
5 | CC[C@@H]1C[C@@]2(CC)OC(=O)[C@@]3(CC)[C@H](CC)[C@@H]1[C@@H]23 | inactive | inactive | inactive | inactive | inactive | inactive | – | –
6 | CN1C(=O)C(=O)N2C(=C[C@]3(c4c[nH]c5ccccc45)c4ccccc4N[C@H]23)C1=O | – | inactive | – | – | inactive | inactive | – | –
7 | C=C1C[C@]23C=CC(=O)[C@@](C)(CCCC(C)C(=O)N[C@@H](CO)C(=O)O)[C@@H]2C[C@@H]1CC3 (stereo not given in full) | – | – | inactive | inactive | – | inactive | inactive | inactive
8 | C=C(Cl)[C@](Cl)(CBr)CC[C@@H](Br)C(C)(C)Cl | inactive | 18.8 µM (active) | – | – | 4.18 µM (active) | inactive | – | –
9 | COC(=O)c1cccc2oc(-c3cccc4oc(-c5c(C)cccc5O)nc34)nc12 | – | – | – | inactive | inactive | inactive | – | –
10 | CC(C)=CCCC(C)(O)[C@H]1CC=C(C)C(O)C1 (stereo not given in full) | – | inactive | inactive | – | inactive | – | – | –
11 | CCCCCC(=O)N[C@@H](CC(C)C)C(=O)N[C@H](C=O)CCC(=O)O (Hexanoyl-Leu-Glu-aldehyde) | inactive | – | inactive | inactive | – | – | – | –
12 | C[C@@]12CCC[C@@](C)(C(=O)OP(=O)(O)OC[C@H]3O[C@@H](n4cnc5c(N)ncnc54)[C@H](O)[C@@H]3O)[C@H]1C[C@@H](O)[C@@]13C[C@@H](CC[C@@H]21)[C@](C)(O)C3 | inactive | – | – | inactive | 16.6 µM (active) | – | inactive | –
13 | C/C=C/[C@H]1[C@H]2C(=O)c3c(O)c(C)c(O)c(C)c3[C@]1(C(=O)O)C(=O)C=C2C | – | inactive | inactive | inactive | inactive | inactive | inactive | inactive
14 | C/C=C1/C2=CCCN3C(=O)O[C@H]([C@H]1O)[C@H]23 | – | inactive | – | inactive | inactive | inactive | – | –
15 | CC(C)=CCC[C@]1(C)[C@H]2CC(=O)[C@@]3(CO3)[C@@H]1C2 | inactive | inactive | inactive | inactive | inactive | inactive | – | inactive
16 | C=C1[C@@]2(C)CC3C4(C)CCC(O)C(C)(C)C4CCC3(C)[C@]1(C(=O)OC)C(=O)C(C)(O)C2=O (stereo not given in full) | – | inactive | – | inactive | inactive | – | inactive | inactive
17 | C=C[C@]1(C)CC[C@@H]([C@H](C)C(=O)CC=C(C)C)O1 | – | inactive | inactive | inactive | – | inactive | inactive | –

Row | SMILES | Potency [1] | Potency [2] | Potency [3] | Potency [4] | Potency [5] | outcome [6] | Potency [7] | Potency [8]
18 | COc1ccc([C@@H]2c3cc4c(cc3C(=O)C(C)C2C)OCO4)cc1OC (stereo not given in full) | inactive | – | – | inactive | inactive | inactive | – | inactive
19 | CN1CC[C@@]23c4ccccc4N[C@@H]1[C@@]21CCN(C)[C@@H]3Nc2ccccc21 | inactive | inactive | – | – | inactive | inactive | 0.0075 µM (active) | inactive
20 | COc1cc2ccc(=O)oc2c(O)c1O[C@@H]1O[C@H](CO)[C@@H](O)[C@H](O)[C@H]1O | – | – | inactive | – | – | inactive | – | inactive
21 | C[C@@]12C[C@@H](C[C@@H]3C(=O)O[C@@H](c4ccoc4)[C@H](OC(=O)c4ccccc4)[C@@H]31)OC2=O | – | – | inactive | inactive | – | inactive | inactive | –
22 | C[C@@]12CCC[C@@](C)(C(=O)O)[C@H]1C[C@@H](O)[C@@]13C[C@@H](CC[C@@H]21)[C@](C)(O)C3 | – | inactive | inactive | inactive | inactive | – | inactive | inactive
23 | O=C1OC(CCO)c2cccc(O)c21 (stereo not given) | – | – | – | – | – | inactive | inactive | inactive
24 | CN1CC[C@]23c4ccccc4N[C@H]1[C@]21CCN(C)[C@H]3Nc2ccccc21 | inactive | inactive | – | inactive | inactive | – | inactive | inactive
25 | Cc1cc(O)cc2c1C(=O)c1c(O)cc(O)cc1C2=O | – | inactive | – | inactive | inactive | – | – | inactive
26 | C[C@@]12CCC[C@@](C)(C(=O)O)[C@H]1CC[C@@]13C[C@@H](CC[C@H]12)[C@](C)(O)C3 | – | inactive | – | inactive | inactive | – | inactive | inactive
27 | O=C1CC(c2ccc(O)cc2)Oc2cc(O)ccc21 (stereo not given) | – | – | – | inactive | – | – | inactive | inactive
28 | CO[C@@H](C[C@@H](C)[C@@H](O)/C=C/C=C/CNC(=O)C(C)(C)[C@H](O)\C(C)=C/C=C\C=C\Cc1cnco1)[C@]1(O)[C@@H](C)C(=O)N(C)[C@@]12COC2=O | inactive | – | inactive | – | inactive | inactive | – | –
29 | CC[C@@H](C)[C@H]1NC(=O)C(CC(C)C)NC(=O)[C@@H](CC(C)C)NC(=O)[C@H](Cc2c[nH]c3ccccc23)NC(=O)CNC(=O)[C@@H](CC(N)=O)NC1=O (stereo partly drawn) (cyclo(GW[dL][ξL][dI][dN])) | inactive | inactive | 16.6 µM (active) | – | – | inactive | – | –
30 | O=c1cc(-c2ccc(O)cc2)oc2cc(O)c([C@@H]3OC(CO)[C@H](O)[C@@H](O)[C@H]3O)c(O)c12 (stereo not given in full) | inactive | inactive | inactive | – | – | inactive | inactive | –
31 | CC(=O)N[C@H](C)c1nc(/C=C/C=C/C(=O)CC2CC(=O)CC[C@]2(C)O)cs1 (stereo not given in full) | inactive | inactive | inactive | inactive | inactive | inactive | inactive | inactive
32 | C=C1CCC2C(C)(C(=O)O)CCC(CC/C(C)=C/C(=O)NC(CCC(N)=O)C(=O)O)[C@@]2(C)C1 (stereo not given in full) | – | inactive | – | inactive | – | inactive | – | inactive
33 | C=C1C[C@H]2O[C@@H]3[C@@H]4[C@H](CC[C@@](C)(O)[C@@H]42)[C@H](C)COC3(C)[C@@H](OC(=O)CCCCCCC)CC1=O (stereo not given in full) | – | – | – | 19.3 µM (active) | – | – | – | –
